Rows were chosen to be rich in hits. Some 1.3% of all compounds tested hit in one or more screens of this group.
Giardia FBPA inh-1: Giardia lamblia aldolase inhibition | A8B2U2 | AID 2451 | 0.71% of 290,000 active | purified Giardia FBPA | Potency, µM (series often up to 59.6 µM), for inactives: top-dose activity, negative = inhibition, actives largely listed as inhibitors; note: nearly all actives have a fitted effect of over 55% in size
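40 nM FBPA preincubated 10 min at RT with compound (up to 57.5 uM final), then substrate plus GAPDH/TPI/NAD/arsenate coupling and diaphorase/resazurin added. Fluorescence read after 20 min at RT, 525/598 nm.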
AmpC inh no detg: inhibitors of E. coli AmpC beta-lactamase without detergent | 0.52% of 330,000 active | P00811 | Potency, µM (series often up to 57.1 µM), inactives show top-dose activity change, negative = inhibition, usual class: inhibitors | AmpC nitrocefin hydrolysis, absorbance 480 nm, 0.0001% Triton;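 note: plate controls were no compound for no effect and no enzyme for full effect; nearly all actives have a fitted effect of over 20% in size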
Target sequence (P00811 whole entry, looked up): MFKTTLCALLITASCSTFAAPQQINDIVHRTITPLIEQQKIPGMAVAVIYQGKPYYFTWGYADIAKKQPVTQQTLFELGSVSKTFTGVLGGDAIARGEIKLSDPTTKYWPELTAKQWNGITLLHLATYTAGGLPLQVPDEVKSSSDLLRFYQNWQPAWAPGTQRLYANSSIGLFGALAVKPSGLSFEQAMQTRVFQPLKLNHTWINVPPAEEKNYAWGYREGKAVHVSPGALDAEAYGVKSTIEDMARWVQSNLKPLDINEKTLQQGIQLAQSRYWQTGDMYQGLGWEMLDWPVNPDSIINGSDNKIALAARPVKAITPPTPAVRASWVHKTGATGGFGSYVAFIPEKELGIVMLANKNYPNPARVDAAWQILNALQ
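20 mM phosphate pH 7.0 + 0.01% (detergent screen) or 0.0001% Triton X-100; 5.3 nM AmpC reagent; cpd preinc 15 min RT; nitrocefin (800 uM stock) to start; A480 q20 s × 4 min; Activity was normalised to no-enzyme and no-compound control wells.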
AMA1-RON2 inh: disrupts binding of P. falciparum AMA1 to RON2 | AlphaScreen AMA1-biotinylated RON2 peptide binding | Potency, µM (top dose mostly 58.2 µM), for inactives: at the highest dose activity change, negative = inhibition, usual class: inhibitors | 0.2% of 360,000 active | AID 720542;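 note: 0% = vehicle wells and -100% = peptide control; nearly all actives have a fitted effect of over 45% in size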
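AMA1 (3D7) with his tag at 25 nM final met compounds first, then biotinylated RON2 peptide at 25 nM; detection used donor plus acceptor beads, 10 µg/mL apiece, read by AlphaScreen after 30 min at room temperature.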
LmPK inhibitor: inhibitors of Leishmania mexicana pyruvate kinase. Q27686. purified LmPK, Kinase-Glo ATP luminescence, 1 h. Potency, µM (doses to about 57.5 µM), inactives show at the top dose activity change, negative = inhibition, most hits filed as inhibitors. 0.37% of 290,000 active
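ATP generated from ADP (0.1 mM) and PEP (0.5 mM) by 0.1 nM LmPK over 1 h at room temperature (pH 7.2 imidazole buffer) was detected by coupled luciferase luminescence. Values were normalized to uninhibited and no-enzyme wells.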
AmpC inh detg: blocks E. coli AmpC beta-lactamase in detergent assay; P00811; AmpC hydrolysis of nitrocefin, absorbance 480 nm, 0.01% Triton; Potency, µM (titrated, usually from 114 µM), for the others: at the top dose activity change, negative = inhibition, usual class: inhibitors; 0.041% of 370,000 active; AID 485294;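 note: 0% = no-compound wells and -100% = no-enzyme wells; nearly all actives have a fitted effect of over 25% in size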
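20 mM phosphate pH 7.0 + 0.01% (detergent screen) or 0.0001% Triton X-100; 5.3 nM AmpC reagent; cpd preinc 15 min RT; nitrocefin (800 uM stock) to start; A480 q20 s × 4 min; Activity was normalised to no-enzyme and no-compound control wells.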
Giardia growth: blocks growth of Giardia lamblia trophozoites; shares compounds with Giardia FBPA inh-1; 5% of 1,500 active; AID 2785; Potency, µM (highest dose often 57.5 µM), without a hit: at the top dose activity change, negative = inhibition, usual class: inhibitors; Giardia lamblia trophozoite growth inhibition;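 note: trophozoites exposed to compound for 48 h at 37 °C; nearly all actives have a fitted effect of over 70% in size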
Mammal cell tox: toxic to mammalian cells in Giardia aldolase counter-screen; shares compounds with Giardia FBPA inh-1; mammalian cell viability counter-screen, qHTS; Potency, µM (top dose mostly 57.5 µM), inactives show at the top dose viability change, negative = toxicity, most hits filed as inhibitors; 4% of 1,500 active;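 note: Chinese hamster ovary cells used as mammalian cytotoxicity surrogate; viability measured as cellular ATP by luminescence; compound exposure lasted 48 h before reading; nearly all actives have a fitted effect of over 60% in size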
Giardia FBPA inh-2: confirmation of Giardia fructose-bisphosphate aldolase inhibitors | AID 2787 | purified Giardia aldolase enzyme activity, qHTS | Potency, µM (top dose mostly 57.5 µM), without a hit: at the highest dose activity change, negative = inhibition, most hits filed as inhibitors | shares compounds with Giardia FBPA inh-1 | 5% of 1,500 active; note: nearly all actives have a fitted effect of over 45% in size
Rabbit aldolase: selectivity test for Giardia aldolase inhibitors: rabbit aldolase | shares compounds with Giardia FBPA inh-1 | Rabbit muscle FBPA enzyme inhibition, selectivity counter-screen | Potency, µM (highest dose often 57.5 µM), for the others: at the top dose activity, negative = inhibition, hits mostly inhibitors | 4% of 1,500 active | AID 2794; note: nearly all actives have a fitted effect of over 60% in size
Target sequence (P00883 whole entry, looked up): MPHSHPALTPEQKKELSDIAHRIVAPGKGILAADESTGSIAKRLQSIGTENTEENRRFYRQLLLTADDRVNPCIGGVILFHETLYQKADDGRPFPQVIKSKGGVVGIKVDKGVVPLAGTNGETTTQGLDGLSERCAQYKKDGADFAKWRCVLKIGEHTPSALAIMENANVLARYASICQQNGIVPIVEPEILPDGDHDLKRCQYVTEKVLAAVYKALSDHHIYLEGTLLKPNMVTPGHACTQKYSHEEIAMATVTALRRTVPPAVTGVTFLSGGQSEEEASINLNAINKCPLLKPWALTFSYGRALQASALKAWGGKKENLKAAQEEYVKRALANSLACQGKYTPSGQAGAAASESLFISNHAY
GAPDH counter: counter-screen for Giardia aldolase inhibitors: GAPDH coupling enzyme; shares compounds with Giardia FBPA inh-1; GAPDH coupling enzyme counterscreen, biochemical, qHTS; Potency, µM (highest dose often 57.5 µM), for the others: top-dose activity change, negative = inhibition, most hits filed as inhibitors; 6% of 1,500 active; AID 2795; note: nearly all actives have a fitted effect of over 55% in size
* hit, by the source's call; ? = inconclusive; . = not tested or not shown; [ ] = another dose, or the depositor's remark. Calls come from the whole dose curve; as a rule, active = well fitted curve in the direction sought with a large enough effect; inconclusive = small, poorly fitted or top-dose-only effect, or another doubt; inactive = no such curve, though single readings can be large; an effect the other way counts as inactive or inconclusive. Unless noted, % is set by controls: 0 for no effect and ±100 for the full control effect; potency is the fitted concentration of half-maximal effect.

SMILES | Giardia FBPA inh-1 | AmpC inh no detg | AMA1-RON2 inh | LmPK inhibitor | AmpC inh detg | Giardia growth | Mammal cell tox | Giardia FBPA inh-2 | Rabbit aldolase | GAPDH counter
CCC(NC(=O)Nc1nnc(C(F)(F)F)s1)(C(F)(F)F)C(F)(F)F | -11% | -28% | 5% | 0% | -2% | . | . | . | . | .
C=CCNC(=S)NNc1nc2sc3c(c2c(=O)[nH]1)CC(C)(C)OC3 | 1.3µM* | -14% | 95% | 1% | 1% | ? | 0% | 2% | 6% | 4%
COCc1[nH]c(=S)c(C#N)cc1C(=O)OC | 16µM* | -30% | 36% | 21% | -2% | 20% | 8% | 4% | 1% | -8%
Cc1nc(NC2CCCCC2)c2nc(-c3ccccc3)n(CC3CCN(C)CC3)c2n1 | 1% | . | . | . | . | . | . | . | . | .
Cc1ccc(CN2CCN(C(=O)c3ccncc3)CC2)cc1 | 18µM* | -22% | -13% | -6% | 2% | 2% | 3% | 6% | 7% | 7%
O=C(c1ccccc1)N1CCN(Cc2ccccc2)CC1 | -22% | -5% | -26% | -4% | ? | . | . | . | . | .
COc1cc(CN2CCC(C(=O)NC3CCCC3)CC2)cc(OC)c1O | 18µM* | -19% | -11% | -3% | -8% | 7% | -12% | 4µM* | ? | ?
CCCCC1CCC(C(=O)N(C)CC(=O)Nc2cccc(F)c2)CC1 (configuration not stated) | . | -23% | -9% | 5% | -7% | . | . | . | . | .
O=C1C(=C(O)c2ccccc2)C(=O)c2ccccc21 | -5% | -29% | -5% | 0% | -12% | . | . | . | . | .
Cn1c(O)c(C=NCCN2CCN(C(=O)c3ccccc3)CC2)c(=O)n(C)c1=O | -7% | -8% | 30% | 9% | ? | . | . | . | . | .
Cc1cc(NC(=O)CN(C)CCOc2ccccc2)ccc1Br | 16µM* | 83% | ? | -2% | -4% | ? | 13% | -9% | 5% | -4%
CCOc1cc(/C=N/Nc2nnc(C)n2N)ccc1O | 16µM* | -4% | 63% | -1% | 13% | -17% | 14% | ? | ? | ?
COc1cc(C2C(C(=O)Nc3ccccc3)=C(C)Nc3nnnn32)cc(OC)c1OC (configuration not stated) | . | . | . | . | -3% | . | . | . | . | .
CC1=NN(C(N)=S)C(=O)C1N=Nc1ccccc1Cl (configuration not stated) | 16% | -32% | 69% | 6% | ? | . | . | . | . | .
O=C(Cc1ccccc1)NNC(=S)NC(=O)c1cccnc1 | 7.1µM* | -6% | 70% | 4% | 1% | -22% | -3% | 15% | 9% | 12%
CC(C)N(CC#CCC(O)(c1ccccc1)C1CCCC1)CCO (configuration not stated) | 10µM* | 28% | -26% | 6% | 4% | 4%[38.3 µM] | -3% | 2% | 1% | 0%
O=C(NCCCN1CCCC1=O)c1ccc2c(c1)NC(=O)c1ccccc1S2 | 3% | -4% | -1% | 3% | ? | . | . | . | . | .
CC(=O)NC(c1cccs1)c1cc([N+](=O)[O-])c2cccnc2c1O (configuration not stated) | ? | -38% | -19% | 0% | -11% | 1%[38.3 µM] | 29µM* | ? | ? | 13µM*
O=C(NCc1ccco1)c1ccc2sc([C@@H]3O[C@H](CO)[C@@H](O)[C@H]3O)nc2c1 | . | . | -3% | . | . | . | . | . | . | .
CC(=O)NNc1cccc(Cl)n1 | -1% | -23% | 1% | -3% | 9% | . | . | . | . | .
Cc1[nH]c(/C=C2/C(=O)Nc3ccc(S(=O)(=O)Cc4c(Cl)cccc4Cl)cc32)c(C)c1C(=O)N1CCCC1CN1CCCC1 (configuration not stated) | 0% | . | . | . | . | . | . | . | . | .
CCC1CCCCC1 | 5% | . | . | . | . | . | . | . | . | .
Cc1ccc(S(C)(=O)=O)cc1C(=O)Nc1ccc(S(=O)(=O)Nc2nccs2)cc1 | . | -28% | 4% | . | -1% | . | . | . | . | .
O=c1c(=O)n(O)c2ccccc2n1O | 18µM* | -11% | 20% | 0% | -10% | ? | -7% | -18% | -16% | -8%
CC(=O)NC(c1ccco1)c1cc(Cl)c2ccc(N(C)C)nc2c1O (configuration not stated) | . | 89% | . | . | 0% | . | . | . | . | .
SMILES | Giardia FBPA inh-1 | AmpC inh no detg | AMA1-RON2 inh | LmPK inhibitor | AmpC inh detg | Giardia growth | Mammal cell tox | Giardia FBPA inh-2 | Rabbit aldolase | GAPDH counter
Cn1c(NN=O)nc2ccccc21 | 7.9µM* | -2% | -5% | 0% | 1% | -22% | 16µM* | 0% | -2% | 2%
CCC(C)NC(=O)Cn1ncc2c([nH]c3ccc(C)cc32)c1=O (configuration not stated) | . | . | . | . | 12% | . | . | . | . | .
CCOc1ccc(C(C)=O)cc1Cc1c(O)[nH]c(=S)[nH]c1=O | 22µM* | -19% | 7% | -8% | 2% | -16% | 1% | -8% | 1% | -16%
O=C(N/N=C/C=C/c1ccco1)c1cnccn1 | 20µM* | -5% | 21% | 11% | 3% | 3%[10.4 µM] | 12% | ? | -11% | ?
COc1ccc2c(c1)Cc1c-2cc(Br)c(N)c1Br | . | . | -10% | . | . | . | . | . | . | .
O=C(Nc1ccnn1C1CCN(CCCc2ccccc2)CC1)c1ccccc1Cl | . | 50% | -3% | -9% | 4% | . | . | . | . | .
C=CCc1cc(Cl)ccc1OCCN1CC(C)OC(C)C1 (configuration not stated) | 18µM* | 164% | ? | 0% | 0% | -19% | -7% | -6% | -2% | 0%
O=C(O)CC1S/C(=N/N=C/c2ccccn2)NC1=O (configuration not stated) | 18µM* | -4% | -19% | -4% | 2% | 15% | 12% | 18% | 4% | 8%
